Reference: the supplement of paper PMC10849652
The full data set covers some 7,900 targets. This sample favours those with a hit. About 0.6% of all pairs of compound and target were hits. A number with no mark means an inactive call.

How the values were obtained:
Experiment in all cases: log2 fold change, soluble protein after heating vs DMSO (PISA); higher = thermal stabilisation; K562 cells, 10 uM, 30 min; active = over 0.2 and 3.5 SD of the protein, either way, in both replicates (recomputed)
[1] = compound: COC1=CC=C(C=C1)CN2C=CC3=C2C=C(C=C3)C(=O)NO
Outline: (§1)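 Thermal stability values are relative to control samples and come from duplicates. They are expressed as log2 fold changes. For measurement, K562 cells (2×10^6 cells/mL) received 10 μM compound for 30 min, and aliquots were heated for 3 min over 48°C-58°C, pooled, and extracted at 4°C in PBS with 0.5% NP-40. Soluble protein, the supernatant after 21,000xg for 90 min, was quantified by TMTpro 16plex LC-MS/MS with equalised channel sums.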

filanesib = compound: CON(C)C(=O)N1N=C(c2cc(F)ccc2F)S[C@@]1(CCCN)c1ccccc1 [filanesib]
Outline: as §1

zotarolimus = compound: CO[C@H]1C[C@@H]2CC[C@@H](C)[C@@](O)(O2)C(=O)C(=O)N2CCCC[C@H]2C(=O)O[C@H]([C@H](C)C[C@@H]2CC[C@H](n3cnnn3)[C@H](OC)C2)CC(=O)[C@H](C)/C=C(\C)[C@@H](O)[C@@H](OC)C(=O)[C@H](C)C[C@H](C)/C=C/C=C/C=C/1C [zotarolimus]
Outline: as §1

idasanutlin = compound: COc1cc(C(=O)O)ccc1NC(=O)[C@@H]1N[C@@H](CC(C)(C)C)[C@](C#N)(c2ccc(Cl)cc2F)[C@H]1c1cccc(Cl)c1F [idasanutlin]
Outline: as §1

alisertib = compound: COc1cc(Nc2ncc3c(n2)-c2ccc(Cl)cc2C(c2c(F)cccc2OC)=NC3)ccc1C(=O)O [alisertib]
Outline: as §1

[2] = compound: COc1cc2nc(-c3cc(F)ccc3O)nc(N[C@@H]3CNC[C@H]3C(C)(C)O)c2cc1OC
Outline: as §1

gefitinib = compound: COc1cc2ncnc(Nc3ccc(F)c(Cl)c3)c2cc1OCCCN1CCOCC1 [gefitinib]
Outline: as §1

[3] = compound: COc1cccc2cc(-c3nc([C@H]4CC[C@H](C(=O)O)CC4)n4ncnc(N)c34)[nH]c12
Outline: as §1

lapatinib = compound: CS(=O)(=O)CCNCc1ccc(-c2ccc3ncnc(Nc4ccc(OCc5cccc(F)c5)c(Cl)c4)c3c2)o1 [lapatinib]
Outline: as §1

pictilisib = compound: CS(=O)(=O)N1CCN(Cc2cc3nc(-c4cccc5[nH]ncc45)nc(N4CCOCC4)c3s2)CC1 [pictilisib]
Outline: as §1

UniProt P09668, sequence (P09668 whole entry, looked up): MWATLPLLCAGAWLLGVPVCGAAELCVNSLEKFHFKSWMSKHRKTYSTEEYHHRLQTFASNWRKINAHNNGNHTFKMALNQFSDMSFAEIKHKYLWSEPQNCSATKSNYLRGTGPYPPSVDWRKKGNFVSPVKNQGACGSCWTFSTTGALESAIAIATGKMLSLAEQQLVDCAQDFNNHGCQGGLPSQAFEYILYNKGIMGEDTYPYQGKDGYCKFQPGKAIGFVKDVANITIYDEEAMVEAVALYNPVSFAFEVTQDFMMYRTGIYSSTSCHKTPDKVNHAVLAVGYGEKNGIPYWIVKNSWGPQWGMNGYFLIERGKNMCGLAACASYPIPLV
UniProt Q9GZT9, sequence (Q9GZT9 whole entry, looked up): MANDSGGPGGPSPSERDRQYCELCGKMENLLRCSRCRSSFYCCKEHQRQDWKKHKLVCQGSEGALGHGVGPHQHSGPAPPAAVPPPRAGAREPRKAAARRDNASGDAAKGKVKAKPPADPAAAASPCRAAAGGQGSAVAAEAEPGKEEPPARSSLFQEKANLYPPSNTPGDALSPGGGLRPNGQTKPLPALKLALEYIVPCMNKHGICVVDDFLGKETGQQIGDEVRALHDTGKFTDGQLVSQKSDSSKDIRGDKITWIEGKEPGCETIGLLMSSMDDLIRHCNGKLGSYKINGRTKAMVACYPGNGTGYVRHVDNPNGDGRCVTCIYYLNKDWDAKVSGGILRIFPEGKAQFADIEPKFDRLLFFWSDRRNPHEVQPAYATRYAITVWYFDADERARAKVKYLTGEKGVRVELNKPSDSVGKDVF
UniProt Q9H410, sequence (Q9H410 whole entry, looked up): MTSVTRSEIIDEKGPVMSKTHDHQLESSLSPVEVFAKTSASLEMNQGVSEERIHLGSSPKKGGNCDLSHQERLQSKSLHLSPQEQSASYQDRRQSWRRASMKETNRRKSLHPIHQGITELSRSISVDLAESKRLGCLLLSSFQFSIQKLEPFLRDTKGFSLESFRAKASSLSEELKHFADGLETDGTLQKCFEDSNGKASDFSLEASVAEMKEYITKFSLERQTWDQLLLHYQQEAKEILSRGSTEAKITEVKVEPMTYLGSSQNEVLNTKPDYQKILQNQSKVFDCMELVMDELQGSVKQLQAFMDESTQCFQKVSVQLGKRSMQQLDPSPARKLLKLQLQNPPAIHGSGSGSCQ
UniProt P98173, sequence (P98173 whole entry, looked up): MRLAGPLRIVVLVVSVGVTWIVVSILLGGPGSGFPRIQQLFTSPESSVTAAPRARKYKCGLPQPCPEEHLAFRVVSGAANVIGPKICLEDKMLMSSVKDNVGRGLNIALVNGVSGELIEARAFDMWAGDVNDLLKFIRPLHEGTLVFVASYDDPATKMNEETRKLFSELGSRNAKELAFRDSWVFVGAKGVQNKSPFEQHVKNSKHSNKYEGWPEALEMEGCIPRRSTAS
UniProt O43432, sequence (O43432 whole entry, looked up): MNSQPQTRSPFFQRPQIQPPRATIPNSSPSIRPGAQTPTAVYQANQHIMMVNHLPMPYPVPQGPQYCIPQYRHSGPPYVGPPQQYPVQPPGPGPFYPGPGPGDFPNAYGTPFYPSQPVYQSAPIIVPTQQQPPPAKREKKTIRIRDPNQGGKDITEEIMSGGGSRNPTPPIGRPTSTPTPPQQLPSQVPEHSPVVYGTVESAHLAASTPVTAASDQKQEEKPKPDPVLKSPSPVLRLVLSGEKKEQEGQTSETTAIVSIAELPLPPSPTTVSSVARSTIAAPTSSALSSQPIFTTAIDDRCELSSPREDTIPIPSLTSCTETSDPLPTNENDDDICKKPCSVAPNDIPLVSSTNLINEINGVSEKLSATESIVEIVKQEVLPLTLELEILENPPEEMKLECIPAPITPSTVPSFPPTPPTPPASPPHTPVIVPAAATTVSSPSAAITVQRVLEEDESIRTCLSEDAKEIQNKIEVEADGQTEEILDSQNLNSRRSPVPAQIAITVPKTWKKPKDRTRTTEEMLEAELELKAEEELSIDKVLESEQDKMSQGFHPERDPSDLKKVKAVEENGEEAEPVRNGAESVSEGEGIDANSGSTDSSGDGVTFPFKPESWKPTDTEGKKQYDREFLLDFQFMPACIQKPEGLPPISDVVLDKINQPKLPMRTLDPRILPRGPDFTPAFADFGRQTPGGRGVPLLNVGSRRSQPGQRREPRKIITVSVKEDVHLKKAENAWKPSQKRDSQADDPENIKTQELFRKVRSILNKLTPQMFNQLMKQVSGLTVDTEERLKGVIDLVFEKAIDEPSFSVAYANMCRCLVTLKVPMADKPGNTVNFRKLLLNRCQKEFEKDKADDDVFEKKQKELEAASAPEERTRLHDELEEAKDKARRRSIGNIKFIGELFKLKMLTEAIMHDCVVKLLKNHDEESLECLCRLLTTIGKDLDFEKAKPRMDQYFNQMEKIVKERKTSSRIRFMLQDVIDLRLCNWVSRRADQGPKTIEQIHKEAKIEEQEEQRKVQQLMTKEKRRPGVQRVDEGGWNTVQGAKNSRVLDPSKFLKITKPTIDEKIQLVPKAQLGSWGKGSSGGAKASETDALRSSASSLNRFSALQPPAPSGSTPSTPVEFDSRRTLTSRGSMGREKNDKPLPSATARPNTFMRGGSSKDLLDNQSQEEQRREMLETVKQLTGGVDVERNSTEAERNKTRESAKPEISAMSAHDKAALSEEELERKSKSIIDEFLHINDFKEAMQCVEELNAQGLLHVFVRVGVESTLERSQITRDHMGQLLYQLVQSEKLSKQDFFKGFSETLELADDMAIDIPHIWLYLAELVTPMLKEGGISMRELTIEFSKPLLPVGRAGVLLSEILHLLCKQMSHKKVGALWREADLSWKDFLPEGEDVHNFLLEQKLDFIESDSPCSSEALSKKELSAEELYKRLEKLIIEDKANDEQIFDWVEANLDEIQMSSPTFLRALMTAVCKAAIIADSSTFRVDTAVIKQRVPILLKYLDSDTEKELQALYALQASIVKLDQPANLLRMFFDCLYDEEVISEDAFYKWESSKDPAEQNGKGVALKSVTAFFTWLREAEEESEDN
UniProt P06730, sequence (P06730 whole entry, looked up): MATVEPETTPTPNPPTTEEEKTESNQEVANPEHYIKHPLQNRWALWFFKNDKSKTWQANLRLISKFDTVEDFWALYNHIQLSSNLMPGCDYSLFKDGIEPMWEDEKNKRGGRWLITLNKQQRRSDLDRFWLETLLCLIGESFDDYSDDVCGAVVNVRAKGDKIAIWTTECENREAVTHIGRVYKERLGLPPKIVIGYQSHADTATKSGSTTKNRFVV
UniProt Q9NVR5, sequence (Q9NVR5 whole entry, looked up): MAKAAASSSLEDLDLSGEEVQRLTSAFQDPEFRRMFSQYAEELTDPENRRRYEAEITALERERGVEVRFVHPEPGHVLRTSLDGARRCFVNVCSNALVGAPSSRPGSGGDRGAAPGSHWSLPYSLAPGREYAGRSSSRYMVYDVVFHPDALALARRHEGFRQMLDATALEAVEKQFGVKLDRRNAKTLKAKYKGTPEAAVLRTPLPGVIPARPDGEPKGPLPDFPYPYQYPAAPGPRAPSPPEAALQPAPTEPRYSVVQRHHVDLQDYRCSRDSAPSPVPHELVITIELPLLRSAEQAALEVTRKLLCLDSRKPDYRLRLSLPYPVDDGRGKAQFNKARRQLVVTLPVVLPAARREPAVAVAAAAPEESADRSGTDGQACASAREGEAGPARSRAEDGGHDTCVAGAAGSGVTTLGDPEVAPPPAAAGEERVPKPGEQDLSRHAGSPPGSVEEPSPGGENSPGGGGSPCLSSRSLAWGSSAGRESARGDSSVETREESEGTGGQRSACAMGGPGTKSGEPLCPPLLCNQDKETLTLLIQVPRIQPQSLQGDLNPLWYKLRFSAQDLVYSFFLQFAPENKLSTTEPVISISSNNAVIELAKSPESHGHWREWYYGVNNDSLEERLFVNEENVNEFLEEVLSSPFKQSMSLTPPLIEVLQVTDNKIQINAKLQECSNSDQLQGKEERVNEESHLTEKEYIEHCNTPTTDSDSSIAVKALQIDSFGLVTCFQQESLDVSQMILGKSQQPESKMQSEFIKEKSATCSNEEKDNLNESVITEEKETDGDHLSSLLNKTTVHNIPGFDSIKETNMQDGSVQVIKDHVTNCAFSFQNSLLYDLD
UniProt Q9UK59, sequence (Q9UK59 whole entry, looked up): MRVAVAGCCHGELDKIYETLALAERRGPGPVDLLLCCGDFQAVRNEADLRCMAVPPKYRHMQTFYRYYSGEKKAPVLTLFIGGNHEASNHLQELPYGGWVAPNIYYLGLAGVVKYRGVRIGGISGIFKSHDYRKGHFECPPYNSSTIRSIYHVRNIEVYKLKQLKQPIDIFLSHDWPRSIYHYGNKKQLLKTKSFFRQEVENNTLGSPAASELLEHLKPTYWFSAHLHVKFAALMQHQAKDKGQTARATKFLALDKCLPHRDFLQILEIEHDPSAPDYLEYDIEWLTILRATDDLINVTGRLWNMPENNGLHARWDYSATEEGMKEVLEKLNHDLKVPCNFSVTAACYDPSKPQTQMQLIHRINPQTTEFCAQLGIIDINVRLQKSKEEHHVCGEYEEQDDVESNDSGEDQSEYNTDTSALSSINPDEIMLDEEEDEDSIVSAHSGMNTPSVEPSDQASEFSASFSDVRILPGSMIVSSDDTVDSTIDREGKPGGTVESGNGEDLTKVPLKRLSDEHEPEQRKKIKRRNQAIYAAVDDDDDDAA
UniProt O00148, sequence (O00148 whole entry, looked up): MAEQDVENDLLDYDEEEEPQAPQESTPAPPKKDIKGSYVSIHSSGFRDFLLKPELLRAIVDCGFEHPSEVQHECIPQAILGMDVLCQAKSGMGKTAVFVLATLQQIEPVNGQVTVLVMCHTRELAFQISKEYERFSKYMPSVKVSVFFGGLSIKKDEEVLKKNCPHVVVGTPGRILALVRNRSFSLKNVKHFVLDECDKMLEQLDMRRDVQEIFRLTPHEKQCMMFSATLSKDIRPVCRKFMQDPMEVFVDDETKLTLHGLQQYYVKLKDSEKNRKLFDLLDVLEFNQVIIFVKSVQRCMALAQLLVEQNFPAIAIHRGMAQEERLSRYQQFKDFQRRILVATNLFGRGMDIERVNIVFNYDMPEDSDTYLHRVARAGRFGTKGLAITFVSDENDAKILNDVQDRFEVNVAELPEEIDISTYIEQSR

| Target | log2 fold change [1] | log2 fold change (filanesib) | log2 fold change (zotarolimus) | log2 fold change (idasanutlin) | log2 fold change (alisertib) | log2 fold change [2] | log2 fold change (gefitinib) | log2 fold change [3] | log2 fold change (lapatinib) | log2 fold change (pictilisib) |
| --- | --- | --- | --- | --- | --- | --- | --- | --- | --- | --- |
| DSN1 (UniProt Q9H410) | 0.032 | 0.048 | 0.114 | -0.013 | 0.018 | -0.017 | 0.113 | -0.23 | -0.028 | – |
| FADS3 (UniProt Q9Y5Q0) | -0.067 | -0.151 | -0.062 | 0.007 | 0.005 | -0.036 | 0.04 | 0.168 | 0.097 | 0.168 |
| EED, A0A5F9ZI63 | 0.008 | 0.115 | -0.01 | 0.08 | -0.097 | 0.032 | 0.006 | 0.018 | 0.091 | -0.163 |
| EXOC2 (UniProt Q96KP1) | 0.015 | -0.009 | 0.021 | -0.02 | -0.011 | 0.096 | 0.107 | -0.106 | -0.037 | 0.059 |
| EIF4E isoform 2 (UniProt P06730) | -0.002 | -0.038 | 0.346 (active) | -0.085 | -0.083 | 0.039 | 0.112 | 0.354 (active) | 0.039 | 0.373 (active) |
| F5 (UniProt P12259) | -0.032 | -0.05 | -0.051 | 0.613 (active) | -0.074 | -0.089 | 0.026 | 0.059 | 0.034 | 0.074 |
| FAM117A (UniProt Q9C073) | 0.105 | -0.025 | 0.008 | 0.076 | 0 | -0.059 | -0.004 | 0.024 | -0.026 | -0.019 |
| EIF4G3 isoform 3 (UniProt O43432) | -0.15 | 0.063 | 0.002 | 0 | -0.003 | -0.01 | 0.032 | -0.32 | 0.142 | – |
| EGLN1 (UniProt Q9GZT9) | -0.361 (active) | -0.07 | -0.022 | -0.004 | 0.018 | 0.018 | 0.022 | -0.074 | 0.01 | 0.009 |
| ETNK1 (UniProt Q9HBU6) | -0.083 | -0.172 | 0.016 | -0.105 | -0.045 | 0.013 | -0.02 | 0.01 | 0.078 | -0.044 |
| EFCAB14 (UniProt O75071) | 0.139 | -0.018 | 0.147 | 0.027 | 0.043 | -0.014 | 0.04 | -0.04 | 0.021 | 0.06 |
| DYNC1LI2 (UniProt O43237) | -0.19 | 0.384 | 0.005 | 0.092 | -0.053 | 0.101 | -0.099 | -0.119 | 0.116 | -0.223 |
| CTSB (UniProt P07858) | 0.044 | -0.16 | 0.044 | 0.032 | 0.007 | -0.006 | 0.024 | 0.03 | -0.016 | 0.043 |
| DTNBP1 (UniProt Q96EV8) | -0.033 | -0.115 | -0.009 | -0.068 | -0.003 | 0.004 | 0.018 | 0.044 | -0.041 | 0.073 |
| CTSH (UniProt P09668) | 0.066 | -0.072 | -0.046 | 0.029 | -0.06 | 0.021 | 0.025 | 0.084 | 0.018 | 0.019 |
| CYFIP1 (UniProt Q7L576) | 0.053 | -0.027 | 0.039 | -0.028 | 0.061 | -0.004 | 0.008 | 0.013 | 0.023 | 0.097 |
| EVC2 (UniProt Q86UK5) | -0.073 | -0.142 | -0.039 | 0.053 | -0.066 | -0.146 | 0.09 | 0.016 | -0.224 | -0.194 |
| DBR1 (UniProt Q9UK59) | 0.051 | 0.036 | -0.003 | 0.015 | -0.018 | 0.017 | -0.049 | 0.054 | -0.021 | -0.064 |
| FAM160B1 (UniProt Q5W0V3) | 0.026 | -0.145 | 0.004 | -0.053 | -0.096 | -0.092 | 0.047 | -0.027 | 0.009 | -0.009 |
| DCAF13 (UniProt Q9NV06) | -0.083 | 0.333 | -0.01 | 0.17 | -0.067 | -0.047 | -0.063 | -0.112 | 0.083 | -0.103 |
| DHX40 (UniProt Q8IX18) | -0.025 | 0.022 | 0.008 | 0.025 | -0.146 | -0.019 | 0.31 | -0.037 | 0.039 | -0.014 |
| DDOST (UniProt P39656) | -0.068 | -0.009 | 0.036 | 0.013 | -0.065 | 0.003 | -0.019 | 0.012 | 0.019 | -0.04 |
| DBT (UniProt P11182) | 0.009 | 0.012 | 0.007 | 0.015 | 0.003 | -0.006 | -0.021 | 0.039 | 0.004 | 0.052 |
| DNTTIP2 (UniProt Q5QJE6) | -0.095 | 0.217 | 0.061 | 0.267 | -0.072 | -0.09 | -0.014 | -0.002 | 0 | 0.008 |
| ECH1 (UniProt Q13011) | -0.008 | -0.215 | -0.05 | -0.134 | 0.033 | 0.045 | -0.032 | 0.02 | -0.011 | 0.033 |
| DHRS1 (UniProt Q96LJ7) | 0.159 | 0.061 | 0.448 | 0.952 (active) | -0.025 | 0.115 | 0.494 | -0.113 | 0.096 | 0.009 |
| DNAAF2 (UniProt Q9NVR5) | 0.009 | -0.012 | 0.016 | -0.033 | 0.005 | 0.015 | 0.035 | 0.062 | -0.026 | 0.232 |
| DDX39A (UniProt O00148) | 0.135 | -0.021 | -0.017 | -0.093 | 0.066 | -0.16 | -0.015 | -0.028 | -0.007 | 0.012 |
| FAM3A (UniProt P98173) | -0.057 | -0.022 | 0.005 | 0.007 | 0.044 | -0.021 | 0.04 | 0.066 | 0.067 | 0.055 |
| DDX46 (UniProt Q7L014) | 0.109 | -0.003 | 0.046 | 0.029 | 0.434 | 0.001 | 0.041 | -0.005 | 0.026 | 0.117 |
